High-throughput results (PubChem BioAssay)
Hits are enriched below; roughly 1.8% of the tested compounds scored in any of these assays.
PME-1 primary – blocks human protein phosphatase methylesterase 1. Q9Y570. recombinant PME-1, FP-Rh probe fluorescence polarization. inhibition, % at 5.9 µM. hit rate 0.53% among 320,000. AID 2130;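 active = inhibition above the campaign mean of all compounds plus 3 SD, cut at about 26% in these data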;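 note: competitive labeling of PME-1 active site by serine hydrolase directed probe; 0% = PME-1 with DMSO and 100% = wells lacking PME-1 enzyme; inhibitors block probe labeling so polarization falls and inhibition rises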
Fam108B counter – Fam108B inhibition, counter-screen for RBBP9 inhibitors. recombinant Fam108B, FP-Rh probe fluorescence polarization. inhibition, % at 9.51 µM. hit rate 0.33% among 300,000. AID 1947;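 active = inhibition above the screen mean inhibition plus 3 SD, computed separately per campaign, cut at about 18% in these data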;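 note: inhibitors lower polarization as less probe binds the enzyme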
GSTO1 inh – GSTO1 inhibition, counter-screen for RBBP9 inhibitors | P78417 | hit rate 1.1% among 300,000 | AID 1974 | recombinant GSTO1, activity-based probe fluorescence polarization | inhibition, % at 5.96 µM;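 active = inhibition above the campaign mean inhibition plus 3 SD, cut at about 35% in these data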;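 note: 0% = GSTO1-1 with DMSO and 100% = wells lacking GSTO1-1 enzyme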
Target sequence (P78417 whole entry, looked up): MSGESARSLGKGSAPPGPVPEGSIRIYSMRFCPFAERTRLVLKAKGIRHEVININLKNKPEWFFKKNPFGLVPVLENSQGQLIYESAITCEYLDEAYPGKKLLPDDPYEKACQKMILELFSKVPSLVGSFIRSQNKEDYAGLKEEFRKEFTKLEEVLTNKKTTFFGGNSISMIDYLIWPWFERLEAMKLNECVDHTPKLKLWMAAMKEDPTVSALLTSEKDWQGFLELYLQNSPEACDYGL
LYPLA2 counter – LYPLA2 (human) inhibition in PME1 counter-screen; O95372; recombinant LYPLA2, FP-Rh probe fluorescence polarization; inhibition, % at 5.9 µM; hit rate 0.38% among 320,000; AID 2177;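 active = inhibition above the screen-wide mean plus 3 SD, limit set per campaign, cut at about 26% in these data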;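 note: 0% = LYPLA2 with DMSO and 100% = wells lacking LYPLA2 enzyme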
Target sequence (O95372 whole entry, looked up): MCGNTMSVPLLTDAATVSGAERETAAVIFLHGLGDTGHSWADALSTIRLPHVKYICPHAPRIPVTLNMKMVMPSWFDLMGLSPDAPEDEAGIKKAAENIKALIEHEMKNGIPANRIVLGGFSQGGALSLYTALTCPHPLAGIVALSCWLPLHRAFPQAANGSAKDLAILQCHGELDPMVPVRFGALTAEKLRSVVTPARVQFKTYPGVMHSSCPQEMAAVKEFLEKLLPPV
PAD4 inh – PAD4 (human) enzyme inhibition | recombinant PAD4, RCA probe fluorescence polarization | inhibition, % at 6.36 µM | AID 485272 | hit rate 0.41% among 330,000;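 active = percent inhibition above a cutoff equal to the mean of all tested compounds plus 3 SD, cut at about 15% in these data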;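 note: 0% = PAD4 with RCA probe and DMSO and 100% = probe without PAD4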
LYPLA1 inh – counter-screen for PME1 inhibitors: inhibitors of human LYPLA1. recombinant LYPLA1, FP-Rh probe fluorescence polarization. inhibition, % at 5.9 µM. hit rate 0.16% among 320,000;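 active = inhibition above the mean of all tested compounds plus 3 SD, set per campaign, cut at about 14% in these data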;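 note: inhibitors block serine hydrolase probe labeling of LYPLA1 so polarization falls; 0% = enzyme with DMSO and 100% = wells lacking LYPLA1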
GSTO1 confirm – confirmation of human GSTO1 inhibitors; shares compounds with GSTO1 inh; inhibition, % at 5.96 µM; hit rate 54% among 2,400; recombinant GSTO1, probe fluorescence polarization; AID 2176;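 active = inhibition above the primary screen's cutoff, its mean inhibition plus 3 SD, cut at about 35% in these data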;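 note: loss of polarization as inhibitors block binding of rhodamine sulfonate ester activity probe; 0% = GSTO1 with DMSO and 100% = wells lacking GSTO1 enzyme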
Active calls of the source: *; . = not tested or not shown.

SMILES	PME-1 primary	Fam108B counter	GSTO1 inh	LYPLA2 counter	PAD4 inh	LYPLA1 inh	GSTO1 confirm
Cc1nc(C)c(-c2csc(N)n2)s1	-12	3	39*	2	-3	-2	9
Cc1ccc2c(c1)N(CC(=O)NC(C)CCc1ccccc1)C(=O)c1cccnc1O2 (stereo not drawn)	2	6	-1	0	-3	-4	.
CSc1nc2ccc3nc(NC(=O)c4ccc(C)cc4)sc3c2s1	-5	-12	0	-6	-6	-2	.
O=C(Nc1ccc2[nH]c(=S)sc2c1)c1ccccc1	-2	0	1	7	14	-3	.
Cc1ccc(-c2nc(Nc3cccc(O)c3)c3ccccc3n2)cc1	-9	1	-20	-32	-1	-28	.
O=C(NN=C1CCN(Cc2ccccc2)CC1)c1ccccc1O	1	2	26	11	0	-1	.
O=C(O)c1ccccc1O	-4	-4	4	-3	-9	-2	.
NC1=NC(=O)/C(=C/c2cc(Br)c(O)c(Br)c2)S1	-6	6	41*	2	-28	1	81*
O=C(CNc1cccc2ccccc12)N/N=C/c1ccccn1	13	0	23	10	-3	2	.
O=c1ccc(-c2ccc(S(=O)(=O)Nc3ccc(F)cc3)s2)n[nH]1	6	-2	-26	0	1	4	.
COCCn1c(SCC(=O)N2CCCCCC2)nnc1-c1ccco1	-1	5	39*	0	-10	-2	7
CCC(C)Nc1ccc(NC(C)CC)cc1 (stereo not drawn)	7	.	.	7	-5	3	.
O=C(CCc1ccc(O)cc1)c1c(O)cc(O)cc1O	5	6	46*	1	0	-3	19
O=C(Nc1ccc(Cl)cn1)c1ccc(COc2ccccc2Br)o1	-18	-12	63*	-8	1	-6	3
CN1CCc2cccc3c2C1Cc1ccc(O)c(O)c1-3 (stereo not drawn)	-5	0	93*	0	-2	-7	9
COCCN(C(=O)COC(=O)c1cc2c(s1)CCC2)c1c(N)n(Cc2ccccc2)c(=O)[nH]c1=O	-12	14	52*	2	5	-3	36*
O=C(OC1CCc2ccccc2C1=O)c1ccccc1O (stereo not drawn)	3	-8	54*	8	1	-2	48*
O=C(NNC(=O)C(Cl)Cl)c1cnn(-c2ccccc2)c1C(F)(F)F	4	1	49*	4	1	1	29
CC(C)(C)CC(=O)N1CCN(c2ccc(S(=O)(=O)N3CCOCC3)cc2[N+](=O)[O-])CC1	-5	.	.	12	-7	-2	.
Cc1cc(C(=O)COC(=O)C(C)NC(N)=O)c(C)n1Cc1ccco1 (stereo not drawn)	-9	2	19	4	-2	0	.
Cc1cc(C)c[n+](C2=C([O-])c3ccccc3C(=O)/C2=N\S(=O)(=O)c2cccs2)c1	9	5	81*	1	-16	0	88*
Oc1ccc(NCc2ccccc2OCc2ccccc2F)cc1	26	10	74*	19	3	-2	10
CCOc1cccc(CNc2ccc(O)cc2)c1OCc1ccc(Cl)cc1	22	17	76*	5	-11	-1	4
O=C1CC(c2ccccc2)CC(O)=C1C=Nc1ccc(O)cc1 (stereo not drawn)	-1	-4	56*	7	-1	-1	6
O=C(O)c1cc(-c2ccc(Cl)c(Cl)c2)n(-c2ccccc2)n1	-1	-4	-4	3	-7	6	.
SMILES	PME-1 primary	Fam108B counter	GSTO1 inh	LYPLA2 counter	PAD4 inh	LYPLA1 inh	GSTO1 confirm
COC(=O)CCCC1=CC2=CC(=O)C(C)(OC(=O)CCc3ccccc3)C(=O)C2=CO1 (stereo not drawn)	4	-6	14	-9	6	4	.
CCCOc1ccc(N)cc1N	13	17	78*	-1	49*	-6	-14
O=C(CSc1ncc(-c2ccccc2)n1C1CCCC1)N1CCc2ccccc21	-5	1	39*	0	-3	-2	22
CCNC1=C(Cl)C(=O)c2ccccc2C1=O	10	3	70*	7	-5	6	8
COc1ccc(C(=O)c2c(C(F)(F)F)oc3c2C(=O)c2ccccc2C3=O)cc1OC	4	7	77*	0	34*	-4	65*
COc1ccc(C(=O)CCC(=O)N2CCN(c3ccc(C)cc3)C(C)C2)cc1 (stereo not drawn)	-5	4	-1	10	-2	3	.
CCCCC1=CC2=CC(=O)C(C)(O)C(=O)C2=CO1 (stereo not drawn)	6	4	25	8	-5	2	.
CC(=O)Oc1ccc(OC(C)=O)c(S(=O)(=O)c2ccc(C)c(C)c2)c1	-1	-3	47*	0	-1	1	7
CN1C(=O)N(C)C2(c3ccccc3)NC(=O)NC12c1ccccc1 (stereo not drawn)	1	-4	-5	3	-4	5	.
CCCC(=O)NC(c1ccccc1)c1c(O)ccc2ccccc12 (stereo not drawn)	1	-4	-7	2	3	-3	.
Cc1noc(C)c1C(=O)OCC(=O)Nc1cccc(S(N)(=O)=O)c1	5	3	4	2	3	3	.
O=C(O)CCC(=O)N1CCc2c([nH]c3ccccc23)C1C(F)(F)F (stereo not drawn)	-4	0	-9	0	-9	1	.
COc1cccc(-c2csc(N3CCN(CC(=O)Nc4ccc5c(c4)OCO5)CC3)n2)c1	4	1	7	5	2	-7	.
CC(C)(C)OC(=O)N1CCC(c2cc(=O)n3[nH]c(-c4ccc(Cl)cc4)cc3n2)CC1	-8	-1	-4	0	0	1	.
Oc1ccc(/C=N/N=C/c2ccc(O)c(O)c2)cc1O	-26	-9	39*	-10	3	-10	18
